Test [1] can be described thus: qHTS RealTime-Glo MT Cell Viability Assay in HepG2 cells - 8 hour (AID 1224873). Note: nearly all actives have a fitted effect of over 55% in size. Note: potency is the fitted concentration of half-maximal effect. The method, boiled down:
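Real-time viability: cells seeded at 600 per well together with NanoLuc and cell-permeant prosubstrate, compounds added after 5 h incubation. Luminescence tracked at 0, 8, 16, 24, 32 and 40 h of exposure.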
Background: In qHTS, concentration-response curves come from the screen itself.

Test [2] can be described thus: qHTS RealTime-Glo MT Cell Viability Assay in HEK293 cells - 40 hour (AID 1224874). Note: nearly all actives have a fitted effect of over 50% in size. Note: potency is the fitted concentration of half-maximal effect. The note with it: RealTime-Glo luminescence; max response: active compounds read low. The method, boiled down:
(§1)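 Viable HEK293 cells reduce a cell-permeant prosubstrate; the product diffuses out and is consumed by NanoLuc in the medium to give light. Compounds went in after a 5 h incubation and plates were read over the treatment course.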

The nature of test [3]: A CellTox Green Cytotoxicity Assay to monitor cytotoxicity in HEK293 cells - 24 hour (AID 1224875). Note: nearly all actives have a fitted effect of over 45% in size. Note: potency is the fitted concentration of half-maximal effect. An outline of the steps: (§2)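 Fluorescence intensity, read at 0, 8, 16, 24, 32 and 40 h of compound treatment, reflected dye binding to DNA of dead HEK293 cells; compounds (23 nL, DMSO) were added 5 h after plating cells with reagent.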
The nature of test [4]: A CellTox Green Cytotoxicity Assay to monitor cytotoxicity in HepG2 cells - 16 hour (AID 1224876). Note: nearly all actives have a fitted effect of over 45% in size. Note: potency is the fitted concentration of half-maximal effect. An outline of the steps:
(§3)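 Using 1536-well format, dye-containing HepG2 suspension was seeded, allowed 5 h at 37 C/5% CO2, dosed by pintool with compounds, positive and negative controls, and imaged for fluorescence across 40 h.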

A short description of test [5]: qHTS RealTime-Glo MT Cell Viability Assay in HepG2 cells - 32 hour (AID 1224877). Note: nearly all actives have a fitted effect of over 55% in size. Note: potency is the fitted concentration of half-maximal effect. An outline of the steps:
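Tox21 10K library screened in qHTS format on HepG2 cells carrying RealTime-Glo reagents. Compounds were added after a 5 h preincubation, and the luminescent signal from continuous culture was measured repeatedly during 40 h treatment.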

Test [6] can be described thus: A CellTox Green Cytotoxicity Assay to monitor cytotoxicity in HepG2 cells - 24 hour (AID 1224878). Note: nearly all actives have a fitted effect of over 45% in size. Note: potency is the fitted concentration of half-maximal effect. An outline of the steps: as §3
Test [7] can be described thus: A CellTox Green Cytotoxicity Assay to monitor cytotoxicity in HepG2 cells - 40 hour (AID 1224879). Note: nearly all actives have a fitted effect of over 40% in size. Note: potency is the fitted concentration of half-maximal effect. The method, boiled down: as §3
Test [8] in a line: qHTS RealTime-Glo MT Cell Viability Assay in HEK293 cells - 0 hour (AID 1224880). Note: nearly all actives have a fitted effect of over 45% in size. Note: potency is the fitted concentration of half-maximal effect. An outline of the steps:
as §1

Test [9] is described as follows: A CellTox Green Cytotoxicity Assay to monitor cytotoxicity in HEK293 cells - 32 hour (AID 1224881). Note: nearly all actives have a fitted effect of over 40% in size. Note: potency is the fitted concentration of half-maximal effect. An outline of the steps: as §2
Test [10] is described as follows: A CellTox Green Cytotoxicity Assay to monitor cytotoxicity in HepG2 cells - 0 hour (AID 1224882). Note: nearly all actives have a fitted effect of over 35% in size. An outline of the steps:
as §3

Values joined by “and” are separate entries in the source; they are usually repeats but may differ in a detail not shown here. Equal values may be shown once. Values without a mark were called inactive. Results filed as inconclusive are left out. Active and inactive are the calls of the source. Calls come from the whole dose curve; as a rule, active = well fitted curve in the direction sought with a large enough effect in the repeat runs; inconclusive = weak or mixed curves; inactive = no such curve, though single readings can be large; an effect the other way counts as inactive or inconclusive.
% is set by controls: 0 for no effect and ±100 for the full control effect.

Take `Cc1onc(-c2c(Cl)cccc2Cl)c1C(=O)N[C@@H]1C(=O)N2[C@@H]1SC(C)(C)[C@@H]2C(=O)O`: the Potency result in test [1], in test [3], in test [4], in test [5], in test [6] and in test [7] was “inactive” each time. Further, the Potency entry in test [8], in [9] and in test [10] was “inactive” each time. Also, the max response in test [2] is 9.42%.

On to `CCCCCCOC(=O)c1ccc(O)cc1`, for which the Potency entry in test [1], in test [3], in test [5], in test [8] and in [10] was “inactive” throughout. Further, the Potency in test [2] is 43.7 µM (active) and 21.9 µM (active); in test [4], 8.71 µM (active); in [6], 43.7 µM (active) and 9.77 µM (active); in test [7], 43.7 µM (active) and 11 µM (active).

As for `Oc1c(Cl)cc(Cl)c2cccnc12`, the Potency entry in test [1], in test [3], in test [4], in [5], in [8] and in [10] was “inactive” throughout. In addition, the Potency is 8.49 µM (active) in test [2], 8.49 µM (active) in [7] and 5.35 µM (active) in test [9].

Regarding `CC(C)c1ccc2c(c1)CC[C@H]1[C@](C)(CN)CCC[C@]21C`, the Potency in test [1] was 34.7 µM (active); in test [2], 11 µM (active); in [3] it was 19.5 µM (active); in test [4], 19.5 µM (active); in test [5], 11 µM (active); in test [7] it was 11 µM (active). Besides, the Potency in test [9] is 19.5 µM (active). Besides, the Potency entry in test [10] is “inactive”.

Regarding `COC(=O)C1=C(C)NC(C)=C(C(=O)OCCc2ccc(N3CCN(C(c4ccccc4)c4ccccc4)CC3)cc2)C1c1cccc([N+](=O)[O-])c1` (stereo not drawn), the Potency entry in test [1], in [3], in [4], in test [5], in test [7] and in test [8] was “inactive” throughout. Also, the Potency result in [9] and in test [10] was “inactive” throughout. In addition, the max response in [2] was 0.767%.

On to `CCC(CN)=C(c1ccccc1)c1ccccc1`, for which the Potency entry in test [1], in test [3], in test [4], in test [5], in test [6] and in test [9] was “inactive” throughout. In test [10], the Potency entry was “inactive”. The max response in test [2] is -19.1%.

With `C[C@@H](NCCCc1cccc(C(F)(F)F)c1)c1cccc2ccccc12`, the Potency in test [1] is 23.9 µM (active); in test [2] it was 23.9 µM (active); in test [3], 23.9 µM (active); in [4], 19 µM (active); in test [5], 16.9 µM (active); in test [7] it was 15.1 µM (active). In addition, in test [9], the Potency is 23.9 µM (active). Also, the Potency entry in test [10] was “inactive”.

As for `Cc1c(C)c2c(c(C)c1O)CCC(C)(COc1ccc(CC3SC(=O)NC3=O)cc1)O2` (stereo not drawn), the Potency entry in test [1], in test [3], in test [5], in test [6], in test [7] and in test [8] was “inactive” in each case. Also, the Potency result in [9] and in [10] was “inactive” throughout. For the same molecule, the Potency in [2] was 43.6 µM (active).

For `COc1cc(-c2ccc(N=C=O)c(OC)c2)ccc1N=C=O`, the Potency entry in test [1], in [3], in test [4], in test [5], in test [7] and in test [8] was “inactive” in each case. The Potency entry in test [9] and in test [10] was “inactive” throughout. In addition, the max response in [2] is -10%.

With `CCCC1O[C@@H]2C[C@H]3[C@@H]4CCC5=CC(=O)C=C[C@]5(C)[C@H]4[C@@H](O)C[C@]3(C)[C@]2(C(=O)CO)O1` (stereo partly drawn), the Potency entry in [1], in [3], in test [4], in test [5], in test [6] and in [9] was “inactive” each time. Also, the Potency result in test [10] was “inactive”. Moreover, the Potency in test [2] is 24.6 µM (active) and 43.6 µM (active); in [7], 49 µM (active); in [8] it was 30.9 µM (active).

With `CCCCCCCC[P+](CCCCCCCC)(CCCCCCCC)CCCCCCCC`, the Potency was 17.3 µM (active) in test [1]; 0.194 µM (active) in test [2]; 4.87 µM (active) in test [3]; 12.2 µM (active) in [4]; 12.2 µM (active) in [5]; 9.71 µM (active) in [6]. The Potency in [7] is 10.9 µM (active); in test [9], 4.87 µM (active). Besides, the Potency result in [10] is “inactive”.

With `Cc1cc(O)c2ccccc2c1O`, the Potency in test [1] was 10.7 µM (active); in [2] it was 8.49 µM (active); in test [3], 9.52 µM (active); in test [4], 13.4 µM (active); in [5] it was 13.4 µM (active); in test [6], 13.4 µM (active). Moreover, the Potency in [7] is 13.4 µM (active); in [9] it was 9.52 µM (active). Further, the Potency result in [10] is “inactive”.

In the case of `CCCCCCCCNC(C)C(O)c1ccc(SC(C)C)cc1` (stereo not drawn), the Potency in [1] is 21.3 µM (active); in [2] it was 8.49 µM (active); in [3] it was 16.9 µM (active); in [4] it was 16.9 µM (active); in test [5] it was 13.4 µM (active); in [7], 15.1 µM (active). In test [9], the Potency is 16.9 µM (active). For the same molecule, the Potency result in test [10] is “inactive”.

On to `O=C(Nc1ccc(Oc2ccc(Cl)cc2)c(Cl)c1)c1cc(I)cc(I)c1O`, for which the Potency result in [1], in test [3], in [4], in test [5], in test [6] and in test [7] was “inactive” each time. Besides, the Potency result in test [8], in test [9] and in [10] was “inactive” throughout. In addition, in test [2], the max response is 2.12%.

With `OCCN1CCN(CC/C=C2/c3ccccc3Sc3ccc(C(F)(F)F)cc32)CC1`, the Potency in test [1] was 23.9 µM (active); in test [2], 19 µM (active); in [3] it was 26.8 µM (active); in test [4], 23.9 µM (active); in [5] it was 15.1 µM (active); in [6] it was 16.9 µM (active). The Potency in test [7] is 13.4 µM (active); in [9], 26.8 µM (active). In addition, the Potency result in test [10] was “inactive”.

As for `NC(=O)NS(=O)(=O)c1ccc(N)cc1`, the Potency entry in test [1], in test [3], in [5], in test [6], in [7] and in test [8] was “inactive” throughout. In addition, the Potency entry in test [9] and in [10] was “inactive” each time. Moreover, in test [2], the max response is 2.7%.

Turning to `O=C(NOCC1CC1)c1ccc(F)c(F)c1Nc1ccc(I)cc1Cl`, the Potency entry in [1], in test [3], in test [4], in test [9] and in test [10] was “inactive” throughout. Also, the Potency in test [2] is 23.9 µM (active); in test [6], 0.0425 µM (active); in [7], 0.107 µM (active); in test [8], 16.9 µM (active).

For the molecule `Nc1cc(C(F)(F)F)ccc1S`, the Potency entry in test [1], in test [3], in test [4], in test [5], in test [6] and in [7] was “inactive” each time. The Potency result in [8], in test [9] and in [10] was “inactive” in each case. The max response in [2] was 3.21%.

Consider `NC(=O)N1C(=O)C(C(=O)c2cc(Cl)cs2)c2cc(F)c(Cl)cc21` (stereo not drawn), for which the Potency entry in test [1], in test [3], in [4], in test [9] and in test [10] was “inactive” each time. Besides, in test [2], the max response was -0.493%.
